Hits are enriched below; roughly 1.6% of the tested compounds scored in any of these assays.
KCNQ2 pot – potentiators of rat KCNQ2 potassium channel | B-score at 10 µM | CHO-K1 KCNQ2, FluxOR thallium flux fluorescence; stronger effect = higher value | Potassium voltage-gated channel subfamily KQT member 2 (Rattus norvegicus), O88943 | 310,000 tested, 0.54% active;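 active = fluorescence ratio B-score at least 3 SD of library B-scores, with initial fluorescence B-score within 3 of them, cut at about 5.3 in these data; same plate scores as AID 2156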;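 also: B-score of peak minus minimum over baseline fluorescence ratio after K+ and Tl+ stimulus; positive B-score means potentiation of KCNQ2 with more thallium influx and brighter signal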
KCNQ2 block – rat KCNQ2 potassium channel inhibitors, primary screen, cell-based, CHO-K1, FluxOR thallium flux, B-score; 20 min; stronger effect = lower value; 310,000 tested, 1.1% active; Potassium voltage-gated channel subfamily KQT member 2 (Rattus norvegicus), O88943; B-score at 10 µM;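 active = fluorescence ratio B-score at most minus 3 library SDs, with starting brightness B-score within 2 library SDs, cut at about -5.5 in these data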
The depositor's hits bear a star; i = inactive; · = no result shown.

SMILES | KCNQ2 pot | KCNQ2 block
O=C(NCc1ccncc1)C(=O)Nc1nc(C23CC4CC(CC(C4)C2)C3)cs1 | 0.15 | i
CC(C)(C)NC(=O)c1ccc2c(c1)N(CC(=O)N1CCCCC1)C(=O)C(C)(C)O2 | 0.93 | i
CC(C)(C)c1ccc(CN(Cc2ccccc2)C(c2ccccn2)c2nnnn2C(C)(C)C)cc1 (configuration not stated) | -9.4 | -9.4*
S=C(NCc1ccccc1)NCc1cccc(Cl)c1 | · | i
CC1CN(C(=O)CCC(=O)NCc2ccc(F)cc2)c2ccccc2S1 (configuration not stated) | · | i
COc1ccccc1OCC(=O)NC1CCCc2ccccc21 (configuration not stated) | · | i
CCCOc1ccc(CN(CCC#N)C(=S)NC(=O)c2ccccc2)cc1 | 7.1* | i
COc1ccc(S(=O)(=O)N2CCOC2CNC(=O)C(=O)NCc2ccc3c(c2)OCO3)cc1 (configuration not stated) | 0.03 | i
O=C(COC(=O)C1CCN(S(=O)(=O)c2cccs2)CC1)Nc1ccc(F)cc1F | 0.97 | i
COc1ccc(CCC(=O)NCc2ccc3c(c2)OCO3)cc1 | 3 | i
O=C(NCCCNC(=O)c1ccco1)c1ccc(Cl)cc1 | · | i
COC(=O)c1ccc(COc2ccccc2/C=C(\C#N)C(=O)Nc2ccc(C)cc2C)cc1 | · | i
COc1ccc2[nH]c(CN3CCN(CC=C(C)C)C(CCO)C3)c(C)c2c1 (configuration not stated) | · | i
N#Cc1nc(-c2cccc3ccccc23)oc1NCCN1CCCCC1 | -7.9 | -7.9*
O=C(NC(Cc1ccccc1)C(=O)O)c1ccccc1 (configuration not stated) | · | i
CCN(CC)c1ccc(/C=C/C(=O)c2cccnc2)cc1 | · | i
COc1ccc(S(=O)(=O)N2CCN(CC(=O)NC3CC3)CC2)cc1 | · | i
CCc1ccc(NC(=S)N(CCCN2CCOCC2)Cc2ccco2)cc1 | 6.6* | i
CC(=O)N1CCN(c2cc(N3CCc4ccccc4C3)c(F)cc2[N+](=O)[O-])CC1 | -5.6 | -5.6*
COc1cccc(N2CCN(c3ncnc4c3[nH]c3ccc(F)cc34)CC2C)c1 (configuration not stated) | -11 | -11*
COCCn1cc(C(=O)N2CCC(C)CC2)c2c3ccccc3n(C)c2c1=O | -5.7 | -5.7*
O=C(Nc1ccccc1F)C(=Cc1sc(N2CCOCC2)nc1-c1ccccc1)C(=O)Nc1ccccc1F | -6.5 | -6.5*
COCCN(C(=S)Nc1cc(C)cc(C)c1)C(C)c1cccs1 (configuration not stated) | 8* | i
CCN(Cc1ccc(OC)c(COC)c1)CC1CCCN(CCc2cccc(OC)c2)C1 (configuration not stated) | 0.77 | i
Cc1oc2ccc(O)c(CN(C)C)c2c1C(=O)c1ccccc1 | · | i
SMILES | KCNQ2 pot | KCNQ2 block
CCOC(=O)c1c(N)sc(C(O)(C(F)(F)F)C(F)(F)F)c1-c1ccccc1 | -7.2 | -7.2*
CCOc1ccc(OCc2ccc(C(=O)N3CCc4ccccc4C3)o2)cc1 | -6.1 | -6.1*
O=C(CN1C(=O)COc2ccc(S(=O)(=O)N3CCCC3)cc21)NC1CCCCCCC1 | 11* | i
O=C(OCc1cccc([N+](=O)[O-])c1)c1cnccn1 | 1.6 | i
CN1CCN(C(=S)NC(=O)c2ccccc2Br)CC1 | · | i
C=CCn1c(C)cc(C(=O)COC(=O)[C@@H](NC(=O)c2ccccc2Cl)C(C)C)c1C | -7.5 | -7.5*
Cc1cc(C)n(-c2nc(SCC(=O)O)c3c4c(sc3n2)COC(C)(C)C4)n1 | · | i
CCN(CC)CCCn1c(=S)[nH]c2ncccc2c1=O | 1.4 | i
CN1C(=O)CSC1=NC12CC3CC(CC(C3)C1)C2 | · | i
COc1ccc(-c2[nH]ncc2CNC(C)CCn2cccn2)cc1F (configuration not stated) | 1.8 | i
CCn1c(C)cc(O)c(C(=O)Nc2cccc(Cl)c2)c1=O | 1.6 | i
Cc1ccc(Nc2nc(CSc3nnnn3-c3ccccc3)cs2)cc1 | · | i
Cc1cccc(C(=O)Nc2nnc(S(=O)(=O)N(C)Cc3ccco3)s2)c1 | 0.2 | i
CCOC(=O)C1CCN(S(=O)(=O)c2c(Cl)ccc3nonc23)CC1 | · | i
Cc1ccc2[nH]c3c(c2c1)CN(C(C)C)CC3 | 0.13 | i
O=C(Nc1ccc(F)cc1)c1sc(Cl)nc1-c1ccccc1 | · | i
COc1ccc(C2SCC(=O)N2Cc2ccccc2)cc1 (configuration not stated) | · | i
CCN(CC)c1ccc(NC(=O)CCS(=O)(=O)c2ccc(Br)cc2)c(C)c1 | · | i
COc1cc(CNCc2ccccn2)ccc1OCc1ccc(Cl)c(Cl)c1 | -5.9 | -5.9*
CN1CCN(S(=O)(=O)c2ccc(Br)s2)CC1 | 0.15 | i
CCN(CC)CCNC(=O)c1c(C)n(-c2ccccc2)c2cc(Br)c(OC)cc12 | -5.8 | -5.8*
Cc1ccc2c(c1)/C(=C/c1ccc(F)cc1)C(=O)N2 | 0.68 | i
COc1cc(CNC(C)(C)CO)cc(Br)c1OCc1ccccc1 | 1.4 | i
CN(CCc1ccccc1)C(=O)c1cc(COc2cccc(C(F)(F)F)c2)on1 | -5.5 | -5.5*
CN(C)c1nc(NCc2ccccc2)nc(N/N=C/c2ccccc2F)n1 | · | i
SMILES | KCNQ2 pot | KCNQ2 block
CCCCCCNC(=O)CC(NS(=O)(=O)c1ccc(OC)cc1)C(C)C (configuration not stated) | · | i
CC1=C(C)C(=O)C(CCCCC#CCCCC#CCO)=C(C)C1=O | -6.8 | -6.8*
CCN=C(NCC)SC1CC(=O)N(c2ccc(OC)cc2)C1=O (configuration not stated) | · | i
C=CCn1c(C)cc(C(=O)CSc2nc3ccccc3[nH]2)c1C | -7.5 | -7.5*
Cc1ccc(S(=O)(=O)N2CCC(=O)N(C(COCc3ccc(Cl)cc3Cl)Cc3ccccc3)CC2)cc1 (configuration not stated) | -6 | -6*
CN1CCN(C(=O)/C(=C/c2ccc([N+](=O)[O-])cc2)NC(=O)c2ccccc2)CC1 | · | i
Cc1ccnc(NC(=O)COc2ccc3c(c2)CCC3)c1 | · | i
Cc1ccccc1OCCCC(=O)Nc1ccc(S(=O)(=O)Nc2onc(C)c2C)cc1 | · | i
